Screening data (PubChem BioAssay)
D3 antag: antagonists of human D3 dopamine receptor; P35462; D3R cells, DiscoveRx beta-arrestin luminescence, antagonist mode; active compounds read low; max response, negative = inhibition, %; actives 2.5% (n = 360,000); in the data active means max response below about -50%; inconclusive means no clear call, values can overlap the other calls; further: on the % scale 0 is the no-effect control and ±100 the full control effect
Target sequence (P35462 whole entry, looked up): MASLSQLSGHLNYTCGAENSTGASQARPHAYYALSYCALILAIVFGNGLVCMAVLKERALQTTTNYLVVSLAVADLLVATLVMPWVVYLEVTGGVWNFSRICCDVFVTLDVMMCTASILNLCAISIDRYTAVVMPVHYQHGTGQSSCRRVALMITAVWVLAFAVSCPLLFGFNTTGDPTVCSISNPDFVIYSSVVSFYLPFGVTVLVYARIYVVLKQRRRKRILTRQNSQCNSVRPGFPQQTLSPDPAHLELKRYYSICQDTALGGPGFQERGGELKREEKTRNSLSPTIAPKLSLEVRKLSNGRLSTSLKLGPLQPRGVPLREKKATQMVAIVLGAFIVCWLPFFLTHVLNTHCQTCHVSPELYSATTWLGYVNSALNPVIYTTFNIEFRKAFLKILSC
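Cells expressing the human receptor were seeded at 1500 cells/well, incubated overnight at 37 degrees C in 5% CO2, then exposed to library compounds with dopamine controls for 90 minutes at 37 degrees C before luminescent detection.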
KB-V1 cytotox: KB-V1 MDR subline cytotoxicity; KB-V1 MDR cells viability, CellTiter-Glo, 72 h; Potency, µM (titrated, usually from 46.1 µM), hits mostly cytotoxic; actives 3.4% (n = 400,000); further: potency means the concentration at half of the fitted maximal effect; on the % scale 0 is the no-effect control and ±100 the full control effect; nearly all actives have a fitted effect of over 60% in size
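KB-V1 cells (P-gp-expressing MDR subline of KB-3-1) in phenol-red-free DMEM with 10% FBS were exposed to library compounds over a concentration series for 72 h at 37 degrees C. Viability read by CellTiter-Glo luminescence; concentration-effect curves fitted after normalization.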
MCF10A rerep: DNA re-replication induction in MCF 10a cells; MCF 10A DNA re-replication, Hoechst nuclear intensity, 48 h; Potency, µM (highest dose often 46.1 µM), without a hit: at the highest dose activity, positive = re-replication, usual class: activators; actives 2.9% (n = 350,000); AID 624296; further: potency means the concentration at half of the fitted maximal effect; % of control where 0% means no effect; nearly all actives have a fitted effect of over 50% in size
DRD3 agonist: agonists of human D3 dopamine receptor; D3R DiscoveRx beta-arrestin cells, luminescence, 90 min; AID 652048; actives 0.58% (n = 410,000); max activation, %; in the data active means max activation above about 30%; further: 0% is about no effect
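Agonist mode: compounds and dopamine controls were applied to plated cells for 90 min at 37 degrees C after an overnight attachment at 1500 cells/well. Luminescent read-out followed 30 - 60 minutes at room temperature with DiscoveRx detection reagent.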
SW480 rereplic: induces DNA re-replication in SW480 colon adenocarcinoma cells. actives 1.8% (n = 340,000). SW480 DNA re-replication, Hoechst DNA content imaging, 48 h. Potency, µM (doses to about 46.1 µM), inactives show top-dose re-replication activation, usual class: activators; further: potency means the concentration at half of the fitted maximal effect; % of control where 0% means no effect; nearly all actives have a fitted effect of over 55% in size
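DNA re-replication was detected as more nuclei of elevated Hoechst intensity after 48 hr exposure to compound (23 nL pinned per well of 250 cells).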
KB-3-1 tox: kills parental KB-3-1 adenocarcinoma cells | KB-3-1 viability, CellTiter-Glo ATP luminescence, 72 h | Potency, µM (doses to about 46.1 µM), most hits filed as cytotoxic | actives 1.4% (n = 400,000) | AID 1347075; further: potency means the concentration at half of the fitted maximal effect; on the % scale 0 is the no-effect control and ±100 the full control effect; nearly all actives have a fitted effect of over 60% in size
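Cytotoxicity in the drug-sensitive parental line KB-3-1 was scored as loss of CellTiter-Glo luminescence following 72 h incubation with compound. Values come from curve fitting of normalized concentration-response data.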
The depositor's hits bear a star; i = inactive; ? = inconclusive; · = no result given. Only some compounds are listed: those with a hit (about 8.9% of all), similar ones and a draw of the others. Unless noted, the call rests on the fitted dose curve; in most records, active means well fitted curve in the direction sought with a large enough effect; inconclusive means small, poorly fitted or top-dose-only effect, or another doubt; inactive means no such curve, though single readings can be large; an effect the other way counts as inactive or inconclusive.

SMILES	D3 antag	KB-V1 cytotox	MCF10A rerep	DRD3 agonist	SW480 rereplic	KB-3-1 tox
O=C(CN1CCOCC1)Nc1c2c(nc3ccccc13)N(Cc1ccccc1)CC2	14	i	-3%	-21	-3%	i
CC1(C)CC[C@]2(C(=O)O)CC[C@]3(C)C(=CC[C@@H]4[C@@]5(C)CC[C@H](O[C@@H]6O[C@H](C(=O)O)[C@@H](O)[C@H](O[C@@H]7OC[C@H](O)[C@H](O)[C@H]7O)[C@H]6O)C(C)(C)[C@@H]5CC[C@]43C)[C@@H]2C1	-63*	i	?	-22	?	i
COc1cccc(N2CC(O)=C(c3nc4ccccc4s3)C2=N)c1	-24	3.3µM*	?	-2	3.7µM*	7.3µM*
C=CCNCCCOc1ccc(C)cc1Br	?	i	2%	-31	-1%	i
Cc1cccn2c3c(c(=O)nc12)C(c1ccc(F)cc1)CC(=O)N3 (centres undefined)	·	i	·	2	·	i
CCC(=O)N1CCc2cc(Br)cc(S(=O)(=O)CCC(=O)Nc3ccc(Cl)cc3)c21	·	i	·	-11	·	i
Cc1nn2c3c(cnc2c1-c1ccc(F)cc1)C(=O)CC(c1ccccc1)C3 (centres undefined)	·	i	·	-7	·	i
Cc1cc2ccc(C)c(C)c2nc1SCC(=O)c1cccs1	14	15µM*	?	-6	16%	?
CC(=O)N1CCN(C(=O)c2[nH]c(C(F)(F)F)nc2-c2ccccc2)CC1	12	i	·	9	·	i
Cc1ccc(-n2c(C)cc(C(=O)COc3c(CO)cc(F)cc3CO)c2C)cc1C	22	7.3µM*	?	5	5%	i
CCN1CCN(c2cc(C)c3cc(NC(=S)NCc4cccs4)ccc3n2)CC1	-24	i	7.3µM*	-12	?	i
O=C(CSc1nc2nn(-c3ccccc3)c(=O)c-2c2n1CCCCC2)Nc1ccc(OC(F)F)cc1	-13	i	2%	1	?	i
CC(C)NC(=O)C1(C)CCCCN1Cc1ccc(OCc2ccccc2)cc1 (centres undefined)	0	?	·	-10	·	16µM*
Fc1cccc(CN2CCc3nc(Nc4ccc5c(c4)OCCO5)ncc3C2)c1F	·	i	·	0	·	i
COc1ccc(C(=O)N2CCN(C(=O)c3cc(OC)c(OC)c(OC)c3)CC2)cc1	-20	i	8%	-4	-6%	i
COc1ccc(/C=N/N2CCN(Cc3ccc(C)cc3)CC2)cc1Br	-92*	i	27%	-8	2%	i
Cc1ccc2c(c1)Cc1c(nc(-c3ccc(Cl)cc3)nc1SCC(=O)N1CCCCC1)O2	·	i	·	-6	·	i
COc1ccccc1NC(=O)CN1CCN(C2c3ccccc3-c3ccccc32)CC1	10	i	5.8µM*	13	?	?
COc1ccc(C(=O)N2N=C(c3cccs3)CC2c2ccccc2O)cc1 (centres undefined)	16	i	24%	-5	16µM*	i
CCOC(=O)c1c2c3c(cccc3n(C)c1=O)C(=O)c1ccccc1-2	95	21µM*	23%	29	0%	?
O=C(O)C1=C(CSc2nnnn2CS(=O)(=O)O)CS[C@@H]2[C@H](NC(=O)[C@H](O)c3ccccc3)C(=O)N12	·	·	5%	-9	-5%	·
Cc1c(/C=N/NC(=O)CNc2ccccc2)c2ccccn2c1C(=O)c1ccc(Cl)cc1	7	2.3µM*	7%	6	-18%	i
c1ccc(SCCN2CCc3ccccc3C2)cc1	-91*	i	10%	-1	?	i
N#CCC(=O)N/N=C/c1cn(Cc2ccc(Cl)cc2Cl)c2ccccc12	12	i	12µM*	3	?	i
Cc1ccc2c(c1)C(=O)CCN2	9	i	1%	-3	-6%	i
SMILES	D3 antag	KB-V1 cytotox	MCF10A rerep	DRD3 agonist	SW480 rereplic	KB-3-1 tox
COc1ccc(-c2nc(CSCC(=O)NCCc3ccc(OC)c(OC)c3)c(C)o2)cc1	·	i	·	-8	·	i
CCOC(=O)c1c(NC(=O)Cn2nnc3ccccc32)sc2c1CCC(C)C2 (centres undefined)	-8	?	12%	33*	-3%	?
COc1cccc(NC(=O)C2CCCN(c3ncnc4onc(-c5ccc(F)cc5)c34)C2)c1 (centres undefined)	·	i	·	1	·	i
CCOC(=O)c1noc2nc(C)n(CC(=O)NC(C)CC)c(=O)c12 (centres undefined)	·	i	·	-15	·	?
O=C(CSc1n[nH]c(=O)n1Cc1ccccc1)Nc1ccc(F)c(F)c1F	-18	16µM*	18%	-2	-8%	?
C=CCc1cccc(Cl)c1OCCCNC1CCCC1	-89*	?	2%	-9	-3%	i
CC(C)OP(=O)(OC(C)C)C1(NS(=O)(=O)c2ccc(Cl)cc2)C=C(Cl)C(=O)C(Cl)=C1	0	i	-4%	-3	-1%	i
CCCOc1ccc(C(=O)NNC(=S)NC(=O)c2cc(-c3ccc(Cl)cc3)nc3ccccc23)cc1	-50*	i	?	-9	14%	i
O=Cc1c(Cl)nc2ccccn2c1=O	-67*	?	26µM*	-5	?	i
CCCn1cc(S(=O)(=O)c2cc(C)ccc2C)c(=O)c2cc(F)c(N3CCCCCC3)cc21	·	·	·	-13	·	·
CCOC(=O)c1scc(-c2ccccc2)c1S(=O)(=O)N1CCN(c2ccc(Cl)cc2)CC1	·	i	·	-6	·	i
CCN1CCCC1CNC(=O)c1cc(S(N)(=O)=O)ccc1OC (centres undefined)	-98*	i	2%	·	-8%	i
CCOC(=O)N1CCN(C(=O)CSCc2nc(-c3ccccc3C)oc2C)CC1	18	18µM*	6%	3	-4%	i
COc1ccc(/C=C2\C=Cc3ccccc32)cc1	·	i	·	·	·	?
COc1cc(NS(=O)(=O)c2ccc3c(c2)CCCN3C(C)=O)cc(OC)c1OC	·	·	·	4	·	·
CCc1ccc(C2=C(C)C(N3CCC(C(=O)NCc4ccc(C)o4)CC3)=NS2(=O)=O)cc1	·	i	·	7	·	i
Cc1ccc(C2CC2c2n[nH]c(=S)n2-c2cccc(Cl)c2)cc1 (centres undefined)	4	i	23µM*	3	-5%	i
CCOc1ccccc1OCCCn1c(-c2ccc(Cl)cc2)nc2ccccc2c1=O	·	i	·	-8	·	i
